In PubChem BioAssay (NCATS):
Where “and” joins values, the source holds several entries; their conditions need not be identical. Equal values may be shown once. Records with an inconclusive call do not appear. The source holds several records for some structures; these can differ, active in one and inactive in another. Calls of active or inactive are those of the source. Calls come from the whole dose curve; as a rule, active = well fitted curve in the direction sought with a large enough effect; inconclusive = small, poorly fitted or top-dose-only effect, or another doubt; inactive = no such curve, though single readings can be large; an effect the other way counts as inactive or inconclusive. Square brackets hold non-standard residues; d marks the D form. Peptide text beside a SMILES is read from it. * marks the point of attachment. Nva = CCC[C@H](N)C(=O)O; Cbz = O=C(OCc1ccccc1)*

Legend:
[1] = Viability qHTS for spleen associated tyrosine kinase inhibitor (SYKi) naive MV4-11 cells (AID 1963823); note: nearly all actives have a fitted effect of over 40% in size
Outline: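 Luminescence from CellTiter-Glo, developed 10 min at room temperature, gave viability of MV4-11 cells never exposed to SYK inhibitor. Cells (500/well) had been incubated with compounds for 72 hr under standard culture conditions.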

[2] = Viability qHTS for spleen associated tyrosine kinase inhibitor (SYKi) drug resistant MV4-11 cells (AID 1963824); note: nearly all actives have a fitted effect of over 35% in size
Outline: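 SYK inhibitor-resistant MV4-11 AML cells, 500 per well, added to predispensed compounds and incubated 72 hr at 37 C, 5% CO2. Viability measured by CellTiter-Glo luminescence after 10 min at room temperature.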

[3] = Quantitative highthroughput screen to assess conditional lethalithy of NOMO1 cells grown in RPMI1640 with untreated serum (RPMI+s) (AID 1963876); note: nearly all actives have a fitted effect of over 35% in size;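 for Viability: 100% = DMSO wells and 0% = empty wells without cells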
Outline: (§1)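 Each medium arm—HPLM with 10% dialyzed FBS, or RPMI1640 with 5 mM glucose and 10% untreated or dialyzed FBS—was screened against an 11-point, 3-fold compound titration for 48 h at 37 °C, with CellTiter-Glo luminescence as endpoint.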

[4] = Quantitative highthroughput screen to assess conditional lethalithy of NOMO1 cells grown in RPMI1640 with dialyzed fetal bovine serum (RPMI+ds) (AID 1963877); note: nearly all actives have a fitted effect of over 30% in size;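 for Viability: series mostly up to about 46 µM; 100% = DMSO control wells and 0% = empty wells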
Outline: as §1

[5] = Quantitative highthroughput screen to assess conditional lethalithy of NOMO1 cells grown in Human Plasma-Like Medium with dialyzed fetal bovine serum (HPLM+ds) (AID 1963878); note: nearly all actives have a fitted effect of over 35% in size;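 for Viability: 100% = DMSO wells and 0% = empty wells on each plate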
Outline: as §1

[6] = Quantitative highthroughput screen to assess conditional lethalithy of P12 Ichikawa cells grown in Human Plasma-Like Medium with dialyzed fetal bovine serum (HPLM+ds) (AID 1963879); details: Potency: viability; note: nearly all actives have a fitted effect of over 35% in size; for Viability: series mostly up to about 46 µM
Outline: as §1

[7] = Quantitative highthroughput screen to assess conditional lethalithy of P12 Ichikawa cells grown in RPMI1640 with dialyzed fetal bovine serum (RPMI+ds) (AID 1963880); details: Potency: P12-Ichikawa viability; note: nearly all actives have a fitted effect of over 35% in size;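 for Viability: 100% = DMSO wells and 0% = empty wells on each plate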
Outline: as §1

[8] = Quantitative highthroughput screen to assess conditional lethalithy of P12 Ichikawa cells grown in RPMI1640 with untreated serum (RPMI+s) (AID 1963881); details: Potency: viability; note: nearly all actives have a fitted effect of over 35% in size;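 for Viability: series mostly up to about 46 µM; 100% = DMSO wells and 0% = empty wells without cells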
Outline: as §1

[9] = Quantitative highthroughput screen to assess conditional lethalithy of SEM cells grown in Human Plasma-Like Medium with dialyzed fetal bovine serum (HPLM+ds) (AID 1963882); note: nearly all actives have a fitted effect of over 35% in size; for Viability: series mostly up to about 46 µM
Outline: as §1

[10] = Quantitative highthroughput screen to assess conditional lethalithy of SEM cells grown in RPMI1640 with unreated serum (RPMI+s) (AID 1963883); note: nearly all actives have a fitted effect of over 35% in size;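 for Viability: 100% = DMSO wells and 0% = empty wells without cells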
Outline: as §1

[11] = Quantitative highthroughput screen to assess conditional lethalithy of SEM cells grown in RPMI1640 with dialyzed fetal bovine serum (RPMI+ds) (AID 1963884); note: nearly all actives have a fitted effect of over 35% in size;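 for Viability: series mostly up to about 46 µM; 100% = DMSO control wells and 0% = empty wells without cells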
Outline: as §1

[12] = Cellular viability qHTS for adrenocortical cancer (ACC) cell line SW-13 (AID 1963989); details: SW-13 ACC cells viability, CellTiter-Glo, 48 h; activity (max response): stronger effect = lower value; note: nearly all actives have a fitted effect of over 65% in size;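 for activity (max response): cells grown in serum-free medium with ITS supplement; % is set by controls: 0 for no effect and ±100 for the full control effect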
Outline: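 48 h treatment, SW-13 in ITS/DMEM serum-free; doses up to 46 uM; readout CellTiter-Glo luminescence; curve fit four-parameter logistic.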

[13] = Cellular viability qHTS for adrenocortical cancer (ACC) cell line NCI-H295R (AID 1963990); note: nearly all actives have a fitted effect of over 60% in size
Outline: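 Compound titrations (up to 46 uM final) are applied to NCI-H295R cultures for 48 h at 37C. Viable cell number is estimated by CellTiter-Glo signal, normalised to DMSO and doxorubicin controls.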
Potency is the fitted concentration of half-maximal effect.

Nc1cc(C(F)(F)F)c(-c2cc(N3CCOCC3)nc(N3CCOCC3)n2)cn1
active: Potency [1] 2.06 µM and 1.86 µM | Potency [2] 1.46 µM and 2.09 µM | Potency [3] 1.87 µM | Potency [4] 1.87 µM | Potency [5] 1.18 µM | Potency [6] 1.32 µM | Potency [7] 1.32 µM | Potency [8] 1.66 µM | Potency [9] 0.935 µM | Potency [10] 1.05 µM | Potency [11] 0.833 µM | Potency [12] 2 µM | Potency [13] 3.16 µM

O=c1[nH]nc(Sc2ncc([N+](=O)[O-])s2)n1-c1ccc2c(c1)OCCO2
active: Potency [1] 2.35 µM | Potency [2] 2.35 µM | Potency [3] 9.35 µM | Potency [4] 8.33 µM | Potency [5] 9.35 µM | Potency [6] 14.8 µM | Potency [7] 9.35 µM | Potency [8] 8.33 µM | Potency [9] 8.33 µM | Potency [10] 7.43 µM | Potency [11] 8.33 µM | Potency [12] 17.8 µM | Potency [13] 6.31 µM

CCC[C@@H](C=O)NC(=O)[C@H](CC(C)C)NC(=O)[C@H](CC(C)C)NC(=O)OCc1ccccc1 (Cbz-Leu-Leu-[Nva]-aldehyde)
active: Potency [1] 0.742 µM | Potency [2] 0.934 µM | Potency [3] 1.32 µM | Potency [4] 2.64 µM | Potency [5] 1.87 µM | Potency [6] 3.32 µM | Potency [7] 3.32 µM | Potency [8] 2.64 µM | Potency [9] 2.35 µM | Potency [10] 0.526 µM | Potency [11] 1.48 µM | Potency [12] 2 µM | Potency [13] 1.58 µM

Cc1ncc(-c2ccnc(Nc3ccc(S(C)(=O)=O)cc3)n2)n1C(C)C
active: Potency [1] 1.3 µM and 1.66 µM | Potency [2] 920 nM and 934 nM | Potency [3] 7.43 µM | Potency [4] 5.9 µM | Potency [5] 7.43 µM | Potency [6] 20.9 µM | Potency [7] 13.2 µM | Potency [8] 13.2 µM | Potency [9] 3.72 µM | Potency [10] 3.32 µM | Potency [11] 5.26 µM | Potency [13] 7.08 µM

COCCOc1nc(-c2ccc(Cl)c(Cl)c2)n(-c2ccc(NC(=O)CCl)cc2)n1
inactive: Potency [3] | Potency [4] | Potency [5] | Potency [6] | Potency [7] | Potency [8] | Potency [9] | Potency [10] | Potency [11]
active: Potency [1] 2.31 µM | Potency [2] 1.48 µM | Potency [12] 4.47 µM | Potency [13] 0.199 µM

C[C@](N)(Cc1ccc(O)c(O)c1)C(=O)O
inactive and 16.6 µM (active): Potency [2]
active: Potency [9] 26.4 µM | Potency [10] 23.5 µM | Potency [11] 23.5 µM
inactive: Potency [1] | Potency [3] | Potency [4] | Potency [5] | Potency [6] | Potency [7] | Potency [8] | activity (max response) [12] 12% and -6.33% | Potency [13]

O=C(O)C1CCCN(CCC=C(c2ccccc2)c2ccccc2)C1 (stereo not drawn)
inactive: Potency [1] | Potency [2] | Potency [3] | Potency [4] | Potency [5] | Potency [6] | Potency [7] | Potency [8] | Potency [9] | Potency [10] | Potency [11] | activity (max response) [12] -5.26% | Potency [13]

Cc1cc(-c2ncc(CC(=O)Nc3ccc(-c4cnccn4)cn3)cc2C)ccn1
active: Potency [1] 5.25 µM | Potency [2] 2.06 µM
inactive: Potency [3] | Potency [4] | Potency [5] | Potency [6] | Potency [7] | Potency [8] | Potency [9] | Potency [10] | Potency [11] | activity (max response) [12] -24.1% | Potency [13]

CNC(=O)c1ccc2cc(C3(O)CCn4cncc43)ccc2c1 (stereo not drawn)
inactive: Potency [1] | Potency [2] | Potency [3] | Potency [4] | Potency [5] | Potency [6] | Potency [7] | Potency [8] | Potency [9] | Potency [10] | Potency [11] | activity (max response) [12] -3.07% | Potency [13]

Cc1noc(NS(=O)(=O)c2ccc(N)cc2)c1C
inactive: Potency [1] | Potency [2] | Potency [3] | Potency [4] | Potency [5] | Potency [6] | Potency [7] | Potency [8] | Potency [9] | Potency [11] | activity (max response) [12] -8.37%

CC(C)c1ccc2c(c1)c(SC(C)(C)C)c(CC(C)(C)C(=O)O)n2Cc1ccc(Cl)cc1
inactive: Potency [3] | Potency [4] | Potency [5] | Potency [6] | Potency [7] | Potency [8] | Potency [9] | Potency [10] | Potency [11] | activity (max response) [12] 11.6% | Potency [13]
active: Potency [1] 16.6 µM | Potency [2] 10.5 µM

O=C(/C=C\n1cnc(-c2cc(C(F)(F)F)cc(C(F)(F)F)c2)n1)NNc1cnccn1
active: Potency [1] 0.833 µM | Potency [2] 1.18 µM | Potency [3] 1.05 µM | Potency [4] 0.933 µM | Potency [5] 0.831 µM | Potency [6] 0.588 µM | Potency [7] 0.588 µM | Potency [8] 0.524 µM | Potency [9] 0.741 µM | Potency [10] 0.588 µM | Potency [11] 0.741 µM | Potency [12] 12.6 µM | Potency [13] 2.24 µM
